Source: PubChem BioAssay (National Center for Advancing Translational Sciences (NCATS))
The sample as a whole holds a higher share of hits than the screen did.
TDP1 cell noCPT: qHTS for Inhibitors of human tyrosyl-DNA phosphodiesterase 1 (TDP1): qHTS in cells in absence of CPT | Potency, µM (top dose mostly 46.2 µM), without a hit: top-dose activity change, negative = growth inhibition, usual class: inhibitors | DT40 Tdp1-/- hTDP1 cells, no CPT, ATP luminescence, 48 h | hit rate 15% among 420,000; note: potency is the fitted concentration of half-maximal effect; nearly all actives have a fitted effect of over 55% in size
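Growth of hTDP1-complemented DT40 Tdp1-knockout cells is measured by ATP luminescence after at least 48 hr compound exposure at 37 °C, with DMSO substituting for the 20 nM CPT used in the parallel screen.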
IL-1B inflam inh: blocks inflammasome-driven IL-1 beta release; THP-1 LPS/ATP IL-1B secretion, AlphaLISA, 16 h; active compounds read low; activity change, % at 57.5 µM; hit rate 4.7% among 360,000; AID 743279; in the data active = activity change below about -50%; inconclusive = mostly about -30% to -49%
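THP-1 cells pretreated 1 hr with compounds (up to 57.5 uM final), then stimulated with LPS (250 ng/mL final) plus ATP (1.25 mM final); secreted IL-1B measured by AlphaLISA after 16 hr, decreased signal indicating inhibition.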
HT1080 IDH1KD tx: kills HT-1080 cells with IDH1 knockdown. HT-1080 IDH1 knockdown viability, ATP luminescence, 48 h. Potency, µM (doses to about 46.1 µM), without a hit: top-dose activity, negative = toxicity, most hits filed as cytotoxic. hit rate 2% among 360,000. AID 686971;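 note: potency is the fitted concentration of half-maximal effect; 0% = DMSO wells and -100% = cell-free medium wells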
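Knockdown cells (IDH1KD HT-1080) received compounds 2 h after plating at 750 cells/well and were kept 48 h at 37 °C in 5% FBS RPMI. A CellTiter-Glo luminescence read gave % activity for curve fitting.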
12-LOX inh: ALOX12 (human) lipoxygenase inhibition; purified 12hLO, xylenol orange hydroperoxide absorbance; Potency, µM (titrated, usually from 108 µM), for inactives: top-dose activity change, negative = inhibition, most hits filed as inhibitors; hit rate 1.1% among 580,000; AID 1671190; note: potency is the fitted concentration of half-maximal effect
Target sequence (P18054 whole entry, looked up): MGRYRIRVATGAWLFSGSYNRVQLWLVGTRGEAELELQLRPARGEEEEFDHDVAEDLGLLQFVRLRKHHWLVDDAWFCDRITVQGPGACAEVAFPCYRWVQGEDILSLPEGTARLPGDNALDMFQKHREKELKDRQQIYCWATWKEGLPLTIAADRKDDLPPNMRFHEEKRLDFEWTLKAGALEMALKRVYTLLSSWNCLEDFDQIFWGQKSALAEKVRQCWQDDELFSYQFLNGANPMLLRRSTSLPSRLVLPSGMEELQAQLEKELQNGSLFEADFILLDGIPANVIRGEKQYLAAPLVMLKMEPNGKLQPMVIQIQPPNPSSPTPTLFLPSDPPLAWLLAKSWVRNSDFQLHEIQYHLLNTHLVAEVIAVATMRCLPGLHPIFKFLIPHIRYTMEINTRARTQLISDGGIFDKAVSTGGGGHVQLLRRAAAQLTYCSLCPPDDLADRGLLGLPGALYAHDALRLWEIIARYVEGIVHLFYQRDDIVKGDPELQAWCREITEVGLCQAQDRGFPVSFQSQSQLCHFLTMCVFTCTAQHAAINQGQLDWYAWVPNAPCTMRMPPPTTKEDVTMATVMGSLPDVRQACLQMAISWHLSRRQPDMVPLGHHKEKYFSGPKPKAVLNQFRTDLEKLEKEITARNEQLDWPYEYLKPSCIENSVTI
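Purified human 12hLO (150 nM final) in 25 mM Hepes, 0.01% Triton X-100, pH 7.0 was preincubated 15 min at room temperature with compound. Then 40 uM arachidonic acid was added, 30 min. Hydroperoxide was read by Fe-XO absorbance ratio 573/405 nm.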
HT1080NT lethal: kills 2HG-producing HT-1080-NT fibrosarcoma cells; HT-1080-NT fibrosarcoma viability, CellTiter-Glo ATP luminescence, 48 h; AID 686970; hit rate 1.6% among 360,000; Potency, µM (doses to about 46.1 µM), for the others: at the highest dose activity, negative = less viability, most hits filed as cytotoxic;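 note: NT is the 2HG producing partner of a matched IDH1 knockdown line; potency is the fitted concentration of half-maximal effect; 0% = DMSO-treated cells and -100% = media-only wells without cells; nearly all actives have a fitted effect of over 55% in size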
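Viability of the 2HG-overproducing fibrosarcoma line after 48 hours of compound exposure at 37 degrees C was determined by luminescence with CellTiter-Glo, and concentration-effect curves were then fitted and categorized.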
DT40 TDP1 CPT: growth inhibition of DT40 Tdp1-/-;hTDP1 cells with camptothecin (screen for TDP1 inhibitors) | hit rate 12% among 420,000 | chicken DT40 Tdp1-/-;hTDP1 cells + 20 nM CPT, ATP luminescence, 48 h | Potency, µM (highest dose often 46.2 µM), without a hit: top-dose activity change, negative = growth inhibition, most hits filed as inhibitors | AID 686979; note: potency is the fitted concentration of half-maximal effect; nearly all actives have a fitted effect of over 55% in size
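Chicken DT40 Tdp1-/- cells stably complemented with human TDP1 were seeded at 400 cells/well in medium containing 20 nM camptothecin, exposed to pin-transferred compounds, and grown at 37 °C for at least 48 hr. Viability was read as ATP luminescence.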
* marks the source's active call; other numbers are inactive results; ! = a repeat was not active; [ ] = another dose, or the depositor's remark. Unless noted, calls come from the whole dose curve; as a rule, active = well fitted curve in the direction sought with a large enough effect; inconclusive = small, poorly fitted or top-dose-only effect, or another doubt; inactive = no such curve, though single readings can be large; an effect the other way counts as inactive or inconclusive. Unless noted, % is set by controls: 0 for no effect and ±100 for the full control effect.

Results for CCc1c(CN2CCN(c3ccc(F)cc3)CC2)csc1C ?
TDP1 cell noCPT: inconclusive; 12-LOX inh: 45µM*!; DT40 TDP1 CPT: inconclusive

How did O=C(Cn1cnc2ccc(Cl)cc2c1=O)N(Cc1cccs1)c1ccc2c(c1)OCCO2 do in these assays?
12-LOX inh: -19%

How did O=C(COc1ccccc1)N(Cc1ccccc1)c1nc(-c2ccccc2)cs1 do in these assays?
TDP1 cell noCPT: inconclusive; IL-1B inflam inh: -4; HT1080 IDH1KD tx: -21%; 12-LOX inh: 2%; HT1080NT lethal: inconclusive; DT40 TDP1 CPT: -27%

What do the screens show for `O=C(CSc1nnnn1-c1ccc2c(c1)OCO2)NCc1cccs1`?
TDP1 cell noCPT: -24%; IL-1B inflam inh: -14; HT1080 IDH1KD tx: -2%; 12-LOX inh: 0%; HT1080NT lethal: -8%; DT40 TDP1 CPT: -20%

Results for COc1ccc(Cl)cc1NC(=S)N(CCCN1CCOCC1)Cc1cn(C)c2ccccc12 ?
TDP1 cell noCPT: inconclusive; IL-1B inflam inh: -19; HT1080 IDH1KD tx: -22%; 12-LOX inh: -3%; HT1080NT lethal: inconclusive; DT40 TDP1 CPT: 13µM*

What do the screens show for `O=C(NC12CC3CC(CC(C3)C1)C2)c1ccc(Cl)c([N+](=O)[O-])c1`?
12-LOX inh: -3%

Results for COc1cc2c(cc1OC)CN(Cc1cc(=O)oc3cc(C)c(Cl)cc13)CC2 ?
TDP1 cell noCPT: inconclusive; IL-1B inflam inh: 24; HT1080 IDH1KD tx: 16%; 12-LOX inh: -9%; HT1080NT lethal: 23%; DT40 TDP1 CPT: -8%

How did COc1ccc(OC)c2sc(N(CCN(C)C)C(=O)c3ccc4ccccc4c3)nc12 do in these assays?
TDP1 cell noCPT: inconclusive; IL-1B inflam inh: -27; HT1080 IDH1KD tx: -4%; 12-LOX inh: inconclusive; HT1080NT lethal: 11%; DT40 TDP1 CPT: inconclusive

Results for COc1cc(-c2ccno2)ccc1S(=O)(=O)N1CCN(c2cccc(Cl)c2)CC1 ?
TDP1 cell noCPT: inconclusive; 12-LOX inh: inconclusive; DT40 TDP1 CPT: 23µM*

What do the screens show for `C/C=C/Cn1c(NCCO)nc2c1c(=O)[nH]c(=O)n2C`?
12-LOX inh: -1%

What do the screens show for `CC(C(=O)NCc1ccccc1)n1ccc2cc(S(=O)(=O)N3CCCC3)ccc21` (centres undefined)?
TDP1 cell noCPT: 18µM*; 12-LOX inh: -1%; DT40 TDP1 CPT: inconclusive

How did Cc1ccccc1CNC[C@H]1O[C@@H]2C[C@@H](CC(=O)NCc3nccn3C)O[C@@H]2[C@@H]1O do in these assays?
12-LOX inh: 11%[176 µM]

How did CCCCSCC(=O)NC12CC3CC(CC(C3)C1)C2 do in these assays?
12-LOX inh: 6%

How did Fc1ccccc1CNC1(Cc2cc(-c3ccccn3)on2)COC1 do in these assays?
12-LOX inh: 11%[176 µM]

How did Cc1nc(-c2ccc(NC(=O)C(C)(C)C)cc2)c(-c2ccccc2)o1 do in these assays?
TDP1 cell noCPT: 16µM*; IL-1B inflam inh: -13; HT1080 IDH1KD tx: 5%; 12-LOX inh: 8%; HT1080NT lethal: 3%; DT40 TDP1 CPT: inconclusive

Results for CC(=O)CC(C)(C)S(=O)(=O)c1cccc2c(S(=O)(=O)C(C)(C)CC(C)=O)cccc12 ?
12-LOX inh: 12%

What do the screens show for `C/C=C(/C)C(=O)O[C@@H]1c2c(ccc3ccc(=O)oc23)OC(C)(C)[C@@H]1OC(=O)/C(C)=C\C`?
TDP1 cell noCPT: 9.2µM*; IL-1B inflam inh: inconclusive; HT1080 IDH1KD tx: inconclusive; 12-LOX inh: 1%; HT1080NT lethal: inconclusive; DT40 TDP1 CPT: 16µM*
